Out of some 320,000 compounds screened, about 8,000 (2.5%) were called active. This excerpt belongs to a sample that is enriched for actives. Unmarked numbers belong to inactive results. Cut-off read from the data, not from the text of the source: active = activation above about 47%; inactive = the rest.

The target in the assay is Aryl hydrocarbon receptor (Homo sapiens) (UniProt P35869). As to the kind of experiment: AHR activators, primary screen, cell-based, luminescence, luciferase reporter, human (AID 2796).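 Note: 0% = vehicle wells and 100% = reference agonist.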 As to conditions: AHR-responsive luciferase reporter cells, at 5 µM, hits give high values. For orientation: In a reporter assay the amount or activity of a reporter protein is the signal.
Chain of Aryl hydrocarbon receptor (Homo sapiens) (P35869 whole entry, looked up): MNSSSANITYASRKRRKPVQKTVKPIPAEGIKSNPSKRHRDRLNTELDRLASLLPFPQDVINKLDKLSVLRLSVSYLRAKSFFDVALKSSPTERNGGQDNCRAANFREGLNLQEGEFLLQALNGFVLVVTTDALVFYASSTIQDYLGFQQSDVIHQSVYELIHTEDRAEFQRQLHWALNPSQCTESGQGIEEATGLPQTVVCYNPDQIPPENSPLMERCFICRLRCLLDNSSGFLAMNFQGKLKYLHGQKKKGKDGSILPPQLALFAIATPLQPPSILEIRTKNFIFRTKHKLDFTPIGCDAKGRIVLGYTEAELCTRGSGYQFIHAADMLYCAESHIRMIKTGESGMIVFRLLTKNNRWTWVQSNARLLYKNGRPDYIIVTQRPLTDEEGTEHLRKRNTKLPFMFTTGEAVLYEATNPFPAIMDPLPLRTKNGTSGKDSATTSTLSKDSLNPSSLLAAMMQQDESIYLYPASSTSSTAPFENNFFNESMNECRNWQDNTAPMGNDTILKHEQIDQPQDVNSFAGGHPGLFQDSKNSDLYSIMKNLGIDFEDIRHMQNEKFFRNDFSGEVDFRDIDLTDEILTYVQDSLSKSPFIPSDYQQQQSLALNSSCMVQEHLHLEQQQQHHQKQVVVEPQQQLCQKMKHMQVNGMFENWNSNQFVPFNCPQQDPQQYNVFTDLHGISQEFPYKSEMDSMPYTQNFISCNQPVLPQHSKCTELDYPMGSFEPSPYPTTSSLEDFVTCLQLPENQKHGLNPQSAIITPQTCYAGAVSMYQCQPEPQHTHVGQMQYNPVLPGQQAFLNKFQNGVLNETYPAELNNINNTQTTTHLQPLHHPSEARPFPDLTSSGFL
With `COC(=O)C1=C(C)N(c2ccc(C)cc2)/C(=C/c2ccc(O)cc2)C1=O`, the activation is 2.06%. For `O=C(Nc1ccc(NC(=O)c2ccc3c(c2)OCO3)cc1)c1cccc(Cl)c1`, the activation is -2.05%. The same measure for `CC(C)=CCN1CCN(Cc2ccc(Oc3ncccn3)cc2)CC1CCO` (stereo not drawn): -1.11%; for `O=C(Nc1ccc(-c2csc(Nc3cccc(C(F)(F)F)c3)n2)cc1)c1cccc(C(F)(F)F)c1`: 114% (active). With `C=CCNc1ncnc2ccc(Br)cc12` the figure was 0.32%; with `COc1ccc2c(c1)CCC/C2=N\OC(=O)c1ccccc1F`, 2.52%; with `CC1CCc2sc3nc(N4CCN(CCO)CC4)n4ncnc4c3c2C1` (stereo not drawn), 61.8% (active). `COc1cccc(CNS(=O)(=O)c2cc3c(cc2C)n(C)c(=O)c(=O)n3C)c1`: the activation was -0.05%. The same measure for `Cn1nc(-c2ccc(Cl)cc2)c2cc(C(=O)NCc3ccco3)sc21`: 79.7% (active); for `C=CC1=C(C(=O)O)N2C(=O)[C@@H](NC(=O)/C(=N\OCC(=O)O)c3csc(N)n3)[C@H]2SC1`: -1.86%. With `Cc1nn2c3cc(N4CCOCC4)ccc3nc2c2ccccc12` the figure was 144% (active); with `Cn1ncc(Br)c1C(=O)NC1CCCC1`, -3.04%. In the case of `Cc1ccc(NS(=O)(=O)c2c(C)[nH]c(=O)[nH]c2=O)cc1C`, the activation was -2.23%.

Take `CN(CCC1CCOCC1)C(=O)CC1C(=O)NCCN1Cc1cccc(F)c1` (stereo not drawn): the activation is -2.39%.

For `COc1ccc(NC(=O)C(CC(C)C)NS(=O)(=O)c2ccc3c(c2)CCN3C(C)=O)cc1OC` (stereo not drawn), the activation is 1.37%. With `NC(=O)C1CCN(C(=O)COc2ccc3c4c(c(=O)oc3c2)CCC4)CC1` the figure was -1.05%; with `O=C(O)c1cccc2c1C(=O)N(C1CCCC1)C2`, -3.11%; with `Cc1cc(O)c(C(=O)/C=C/c2c(F)c(F)c(F)c(F)c2F)c(=O)o1`, 99.4% (active).

For `C=CCNc1nc(Nc2ccc(Cl)cc2)nc(OC)n1`, the activation was 52.8% (active). On to `COc1cccc(CC(=O)Nc2ccc(-c3csc(C)n3)cc2)c1`, for which the activation is -4.95%.

For `Cc1ccc(-n2nc3c(c2NC(=O)CCC2CCCCC2)CS(=O)C3)cc1` (stereo not drawn), the activation is 18.5%. With `COc1ccc2sc(-c3ccccc3OC)c(-c3ccc(OCCN4CCCC4)cc3)c2c1` the figure was 1.65%; with `N#C/C(=C(/O)COC(=O)COc1ccc(Cl)cc1)c1nc2ccccc2[nH]1`, 24.9%; with `c1ccc(NCc2cccc3ccccc23)nc1`, 67.9% (active).

Take `COC(C[C@@H]1O[C@@H]1C(=O)[C@H](C)OCc1ccccc1)OC`: the activation was -0.2%. In the case of `CC1Cc2ccccc2N1CC(=O)Nc1ccc(S(N)(=O)=O)cc1` (stereo not drawn), the activation is 3.1%. With `COC(=O)C1=CO[C@@H](O[C@@H]2O[C@H](CO)[C@@H](O)[C@H](O)[C@H]2O)C2C1C[C@H](O)[C@@H]2C` (stereo partly drawn) the figure was 0.44%; with `O=C(CSc1cccc2cccnc12)N/N=C/c1cccnc1`, 150% (active).

Turning to `CCCc1cc(-c2nc(-c3ccc(C)cc3)cs2)ccn1`, the activation is 23.7%.

`O=C(Nc1ccccc1)c1cc2ccccc2[nH]1`: the activation is 160% (active). With `COc1ccccc1NC(=O)CCCc1c[nH]c2ccccc12` the figure was 6.67%.

In the case of `Cc1noc(C)c1CSCC(=O)Nc1nc2ccc(Oc3ccccc3)cc2s1`, the activation was 17.8%. For `O=C(CCC(=O)N/N=C/c1ccc(Br)o1)N/N=C/c1ccc(Br)o1`, the activation was 4.48%. The same measure for `O=C(Nc1ccccc1C(=O)NCCCn1ccnc1)c1ccc(Cl)cc1Cl`: 20.3%; for `O=C(Cn1cnc2ccccc2c1=O)NCC1COc2ccccc2O1` (stereo not drawn): 0.29%; for `COc1ccc(N(C(=O)CNC(=O)c2ccco2)C(C(=O)NCC2CCCO2)c2ccccc2)cc1Cl` (stereo not drawn): -0.46%. In the case of `C=CCC[C@@H](Cc1ccc(F)cc1)C(=O)O[C@H](CNC(=O)[C@H](CC=C)CC(=O)N(CCO)Cc1ccccc1)c1ccccc1`, the activation was -0.27%. The same measure for `CCCCSc1nnc(-c2ccc(C)cc2)o1`: -1.09%; for `CCOC(=O)c1c(S(=O)(=O)Nc2cccc(Cl)c2)c(C)n(C)c1C`: 21.5%.

As to `COc1ccc(Cl)cc1C(=O)NNC(=S)NC1CCCC1`, the activation was 32.1%. With `CCn1c2ccccc2c2cc(NC(=S)N3CCOCC3)ccc21` the figure was 46%; with `CCN(CC)c1ccc(/C=N/NC(=O)c2cnccn2)c(O)c1`, 22.4%; with `O=C(Nc1nnc(-c2ccccc2)o1)c1cccc(S(=O)(=O)N2CCOCC2)c1`, 2.09%. Regarding `Cc1cccc(C(=O)N2CCN(S(=O)(=O)N3CCCCC3)CC2)c1`, the activation is 0.85%. Consider `CCOc1ccccc1CN1CCN(C2CCC2)CC1CCO` (stereo not drawn), for which the activation is -2.26%.

Turning to `COCC(C)n1c(C)cc(C(=O)CSc2cc(C)c3ccccc3n2)c1C` (stereo not drawn), the activation was 43.7%. With `Cn1c(SCC(=O)c2ccc(F)cc2)nnc1-c1ccccn1` the figure was -0.55%; with `CCCNC(=O)C(=O)Nc1cc2c3c(c1)CCC(=O)N3CCC2`, 28.5%; with `C=CCn1cc(Cl)cc(C(=O)Nc2ccccc2)c1=O`, 50.9% (active). The same measure for `COc1cc(/C=N/NC(=O)CNC(=O)c2ccncc2)ccc1OC(C)=O`: 0.59%; for `O=C1CCN(Cc2ccc([N+](=O)[O-])cc2)CCN1[C@H](CO)Cc1ccccc1`: 0.87%. The same measure for `NC(=O)c1ccccc1N=Cc1ccc2ccccc2c1`: 87.6% (active); for `O=C(Nc1nnc(COc2ccccc2)s1)Nc1ccccc1F`: 10.9%; for `CCC(C(=O)N1CCN(S(=O)(=O)c2sc(C(=O)O)c(C)c2C(=O)O)CC1)c1ccccc1` (stereo not drawn): -0.9%. As to `Cc1ccc(Nc2nc(CSc3nnnn3-c3ccccc3)cc(=O)[nH]2)cc1`, the activation was 73.4% (active). As to `O=C(c1ccc(N2CCOCC2)c([N+](=O)[O-])c1)N1CCN(S(=O)(=O)c2cccs2)CC1`, the activation was -4.2%. The same measure for `COc1ccc2nc(Nc3nc(-c4cc5ccccc5oc4=O)cs3)sc2c1`: 56.3% (active); for `COc1ccc2c(C)cc(SCC(=O)NCC3CCCO3)nc2c1` (stereo not drawn): 17.6%; for `CCC(c1nnnn1Cc1ccco1)N(CCc1ccccc1)Cc1cc2cccc(C)c2[nH]c1=O` (stereo not drawn): 19.4%. The same measure for `O=C1C=C(c2ccc(Cl)cc2)C(=O)N1Nc1ccccc1`: -0.76%; for `COc1ccccc1C(=O)NCC(=O)OCC(=O)NNC(=O)c1ccc(Br)cc1`: 0.52%; for `O=C(NNC(=O)c1ccc(Cl)nc1)c1ccc(Br)cc1`: -2.45%. With `CC(NC(=O)COC(=O)c1ccc(Cl)cc1O)c1ccc(F)cc1` (stereo not drawn), the activation was 3.35%. Consider `CCOc1ccc(/C=N/NC(=O)C(C)Sc2ccccn2)cc1OCC` (stereo not drawn), for which the activation is 4.44%. The same measure for `CC(Oc1ccc(-c2ccccc2)c(F)c1)c1ccn(S(=O)(=O)c2cccc3ccccc23)n1` (stereo not drawn): 0.53%; for `COc1ccc(C(=O)COC(=O)c2ccc3ccccc3n2)cc1`: 2.48%.

As to `CC1CCc2c(sc3nc4n(c(=O)c23)CCS4)C1` (stereo not drawn), the activation is -1.18%. With `O=C(CNC(=O)c1ccc(F)cc1)c1ccccc1` the figure was 3.71%. With `CN1CCN(/N=C/c2ccc(-c3ccc([N+](=O)[O-])cc3)o2)CC1` the figure was 38.6%; with `Cn1c(/C(C#N)=C2/CCCCCN2)nc2ccccc21`, 67.6% (active). The same measure for `Nc1nonc1-c1noc(-c2ccc(Br)o2)n1`: 14.2%; for `O=[N+]([O-])c1ccc(N/N=C/c2ccccc2)cc1`: -1.64%; for `Cn1c(C(=O)NCCc2ccsc2)cc2c(=O)n(C)c3ccccc3c21`: 86.4% (active).

For the compound `O=C(NCCc1ccccn1)c1nc(Cn2cc([N+](=O)[O-])cn2)no1`, the activation was 0.9%. The same measure for `NC(=O)CSc1c[nH]c2ccccc12`: 20.9%. With `O=C(COC(=O)COc1ccccc1F)Nc1cccc(S(=O)(=O)N2CCCCC2)c1` the figure was 0.3%; with `Cc1nn(-c2ccccc2)nc1C(=O)OCC(=O)N1CCCCC1C` (stereo not drawn), 4.35%; with `O=C(COc1ccc(Cl)cc1)Nc1ccccc1CO`, 62.6% (active).

Take `CN(CC(=O)NCc1ccncc1)S(=O)(=O)c1ccc(Br)cc1`: the activation was 5.25%. In the case of `Cn1c(Nc2cccc(Cl)c2)nc2ccccc21`, the activation is -1.72%. The same measure for `COc1cccc(C2c3[nH]c4ccccc4c3CCN2Cc2cccc(C)n2)c1` (stereo not drawn): 17.2%. The same measure for `Cc1c2cnn(-c3ccccc3)c(=O)c2c(C)n1CCCC(=O)N1CCN(C)CC1`: -2.09%. With `O=C(c1cc2ccccc2s1)N1CCN(c2ccccn2)CC1` the figure was 27.8%; with `CC(=O)c1cc(NC(=O)c2ccccc2)c(=O)oc1/C=C/N(C)C`, 60.3% (active); with `O=C(Nc1ccc(Cl)cn1)c1ccc2c(c1)OCCO2`, -5.76%. Turning to `CCCCC/C=C/C1=CC(=O)C[C@H](c2ccc(Cl)cc2)C1`, the activation is 0.78%. The same measure for `Cc1nc2c(c(C)nn2-c2ccccc2)c(C)c1C`: 45.6%.

Turning to `O=C(NC1CC1)C1=C[C@H](c2c[nH]c3ccccc23)C[C@H](OCc2ccc(CO)cc2)O1`, the activation is 135% (active). With `O=C(CN(Cc1ccc(Br)cc1)S(=O)(=O)c1ccccc1)NCc1ccncc1` the figure was 1.87%; with `O=S(=O)(Cc1ccccc1)c1nc2ccccc2n1Cc1ccccn1`, -1.4%.

On to `C=CCCC(=O)Nc1nc(C)c(-c2csc(Nc3ccc(Cl)cc3)n2)s1`, for which the activation is 56.6% (active).

Consider `CCc1nn(CC(=O)N2CCN(c3cc(C)ccc3C)CC2)c(=O)c2cc3occc3n12`, for which the activation was 4.48%. With `CCOP(=O)(OCC)C(Nc1ccc([N+](=O)[O-])cc1)c1ccc(Cl)cc1` (stereo not drawn) the figure was 0.69%; with `Cn1c(=O)c2cn(-c3cccc4ccccc34)cc2n(C)c1=O`, 18.1%.

On to `OC(COCCC12CC3CC(CC(C3)C1)C2)CN1CCCCC1` (stereo not drawn), for which the activation is 0.68%.

Regarding `N=c1oc2ccccc2cc1C(=O)NCc1ccccc1`, the activation was -3.55%. With `CCC(=O)/C(=C(/O)c1ccccc1)c1nc2ccccc2[nH]1` the figure was 64.6% (active); with `O=C(Nc1cccnc1Cl)c1cc(-c2ccccc2O)on1`, 5.22%.
